“And” between values parts separate entries of the source, which are not always exact repeats. Identical values can stand only once. Records with an inconclusive call do not appear. Where a call stands in place of a potency, no number is given. The source made the active and inactive calls. Calls come from the whole dose curve; as a rule, active = well fitted inhibition curve with a large enough effect; inconclusive = small, poorly fitted or top-dose-only effect; inactive = no such curve, though single readings can be large or run the other way.
Potency is the fitted concentration of half-maximal effect.

This assay can be described thus: qHTS for Inhibitors of the Aldehyde Dehydrogenase Family (ALDH1A2, ALDH1A3, ALDH2, ALDH3A1) (AID 2061307). For potency: test system not described further here. Note: nearly all actives have a fitted effect of over 50% in size. Conditions: ALDH inhibition qHTS; series mostly up to 50.3 µM.
Turning to `c1ccc(CCN(Cc2ccccc2)C2CCN(c3ccccc3)CC2)cc1`, the Potency entry was “inactive”.

Turning to `Cc1ccccc1Cn1cnc2cc(-c3cccc(NC(=O)Cc4ccccc4)n3)ccc21` (tested in a mixture with another compound), the Potency entry was “inactive”.

For the compound `O=C(Nc1ccc(C(=O)N2CCCC2)cc1)c1ccccc1F`, the Potency was 10.7 µM (active).

Take `O=C(Nc1cccc(Oc2ncccn2)c1)c1cccc(C(F)(F)F)c1`: the Potency result was “inactive”.

For the compound `Cc1ccc(N(C)S(=O)(=O)c2ccc(-c3cnc(C4CC4)o3)cc2)cc1`, the Potency result was “inactive”.

As for `COc1cc2nc(N3CCN(C)CC3)nc(N)c2cc1OC`, the Potency entry was “inactive”.

For `CC(NC(=O)c1c(O)nc2ccccn2c1=O)c1ccccc1` (stereo not given), the Potency entry is “inactive”.

Take `CCn1nc(C)c(CNc2ccc(S(N)(=O)=O)cc2C#N)c1C`: the Potency result was “inactive”.

Regarding `CN(C)c1ccc(C(=O)Nc2nnc(C3=COCCO3)o2)cc1`, the Potency entry is “inactive”.

Turning to `O=C(O)c1csc(-n2[nH]c(-c3c(F)cccc3F)cc2=O)n1`, the Potency entry is “inactive”.

On to `NC(=O)c1ccc(OCc2nc(-c3ccc(C(F)(F)F)cc3)no2)cc1`, for which the Potency entry was “inactive”.

Consider `NCC(=O)Nc1cccc(-c2nn3c(=O)cc(N4CCNCC4)nc3s2)c1`, for which the Potency result was “inactive”.

On to `O=Cc1ccc(N2Cc3ccccc3C2)cc1`, for which the Potency result was “inactive”.

As to `Cc1c(P(=S)(c2ccccc2)c2ccccc2)[n+]2ccccc2n1C/C=C/c1cccc(Br)c1`, the Potency is 3.16 µM (active).

For `NC(=O)c1ccc(NC(=O)c2cnn(-c3ccccc3)n2)cc1`, the Potency entry was “inactive”.

Regarding `O=C(NCc1ccccc1Cl)c1ccc(-c2nn[nH]n2)cc1`, the Potency result was “inactive”.

`COc1ccc(-n2nc(C(=O)Nc3ccc(Cl)cn3)c3c4ccccc4n(C)c3c2=O)cc1`: the Potency entry was “inactive”.

Consider `NS(=O)(=O)c1ccc(Cc2cn(-c3nc(C(=O)O)cs3)c3ccccc23)cc1`, for which the Potency result is “inactive”.

With `CC(Sc1nc2c(cnn2C2COC2)c(=O)n1-c1ccccc1)c1ccccc1` (stereo not given), the Potency entry is “inactive”.

With `CCOc1ccc(C(=O)NCc2nc(-c3ccc(Cl)cc3)no2)cc1OCC`, the Potency result is “inactive”.

In the case of `NNC(=O)c1ccc2ccccc2n1`, the Potency entry is “inactive”.

Take `Cc1cc(NS(=O)(=O)c2ccc(NCCc3ccc(Cl)c(Cl)c3)cc2)no1`: the Potency is 2.83 µM (active).

As to `O=C1Cc2cc(S(=O)(=O)N3CCN(c4ccc(C(=O)O)cc4)CC3)ccc2N1`, the Potency entry was “inactive”.

`COc1ccc(Cl)cc1NC(=O)c1nn(-c2ccc(C)cc2)c(=O)n(C)c1=O`: the Potency entry was “inactive”.

In the case of `COc1ccccc1CNc1ccc(N2CCCCC2)cc1`, the Potency is 2.52 µM (active).

On to `Cc1ccc(S(=O)(=O)Nc2ccc(O)c3ccccc23)c(C)c1`, for which the Potency is 14.2 µM (active).

For the compound `O=C(Nc1ccc2oc(-c3cccnc3)nc2c1)c1ccc(-c2ccccc2)o1`, the Potency result is “inactive”.

On to `COc1cccc(N2CCN(C(=O)c3ccc4c(c3)N(C)C3CCCCCN3C4=O)CC2)c1` (stereo not given), for which the Potency entry was “inactive”.

Consider `COC(=O)c1ccc(NC(=O)CN(c2cccc(C(F)(F)F)c2)S(C)(=O)=O)cc1`, for which the Potency entry was “inactive”.

In the case of `Cn1ccc(=Nc2ccc(NC(=O)c3ccc(N=c4ccn(C)c5ccc([N+](=O)[O-])cc45)cc3)cc2)cc1`, the Potency was 8.96 µM (active).

Take `O=C(Nc1ccn[nH]1)c1ccn(-c2cccc(F)c2)n1`: the Potency result was “inactive”.

On to `CC(Sc1nc2nn(C3COC3)cc2c(=O)n1-c1ccccc1)c1ccccn1` (stereo not given), for which the Potency entry was “inactive”.

`O=C(N/N=C/c1ccc(Br)o1)c1cccc(F)c1`: the Potency was 6.31 µM (active).

Consider `CNC(=O)c1cc(-c2ccc(N3CCOCC3)cc2)cc2c1OCCN2Cc1cccnc1`, for which the Potency entry was “inactive”.

In the case of `COc1cc(O)c(C(CC(=O)N2CC(C)CC(C)C2)c2ccccc2Cl)c(OC)c1` (stereo not given), the Potency is 1 µM (active).

On to `CN1CCN(c2ccc3ncc(Nc4ccc(Cl)c(C(F)(F)F)c4)n3n2)CC1`, for which the Potency is 28.2 µM (active).

As to `CCOc1ccccc1NC(=O)c1nn(-c2ccc(OC)cc2)c(=O)c2c1c1ccccc1n2C`, the Potency entry is “inactive”.

Take `CCOc1ccc(NCC(=O)Nc2ccc(Cl)cc2C)cc1`: the Potency is 2.25 µM (active) and 7.94 µM (active).

On to `FC(F)(F)c1ccc(CNc2nc(-c3ccncc3)nc3ccccc23)cc1`, for which the Potency was 4.47 µM (active).

For the compound `COc1ccc(OC)c(-n2c3c(cc(-c4nnn(-c5ccc(Cl)cc5)n4)c2=O)C(=O)CC(C)(C)C3)c1`, the Potency was 5.04 µM (active).

The record behind these values is PubChem BioAssay (NCATS).
